Data as given in PMC5540273 (PLoS ONE, 2017).

Columns and labels:
Conditions in all cases: concentration: 1 μM, replicates: in singlicate; n = 1
DYRK1B = tested on: DYRK1B
DYRK2 = tested on: DYRK2
EGFR = tested on: EGFR
EIF2AK1 = tested on: EIF2AK1
EPHA1 = tested on: EPHA1
EPHA2 = tested on: EPHA2
EPHA3 = tested on: EPHA3
EPHA4 = tested on: EPHA4
EPHA5 = tested on: EPHA5
EPHA6 = tested on: EPHA6
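Also: KINOMEscan kinase panel screen.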

| Structure (SMILES) | %Inh (DYRK1B) [%] | %Inh (DYRK2) [%] | %Inh (EGFR) [%] | %Inh (EIF2AK1) [%] | %Inh (EPHA1) [%] | %Inh (EPHA2) [%] | %Inh (EPHA3) [%] | %Inh (EPHA4) [%] | %Inh (EPHA5) [%] | %Inh (EPHA6) [%] |
| --- | --- | --- | --- | --- | --- | --- | --- | --- | --- | --- |
| COc1ccc(C2=C(Nc3cccc(O)c3)C(=O)NC2=O)cc1 [SB-390766] | 100 | 30 | 32 | 5 | 11 | 0 | 0 | 0 | 0 | 0 |
| Cc1cc(-c2c(-c3ccc(F)cc3)ncn2CCCN2CCOCC2)nc(N)n1 [SB-222517] | 20 | 34 | 0 | 0 | 0 | 0 | 0 | 20 | 9 | 30 |
| CNc1nccc(-c2ccc3c(N)n[nH]c3c2)n1 [GSK2206003] | 99.1 | 90 | 25 | 0 | 11 | 0 | 12 | 7 | 0 | 0 |
| CN(c1ccc(NC(=O)N2CCN(CCCN3CCOCC3)CC2)cc1)c1ccnc(Nc2ccc(CS(C)(=O)=O)cc2)n1.Cl [GW830899] | 0 | 0 | 48 | 0 | 48 | 22 | 0 | 4 | 0 | 0 |
| Fc1cc(Cl)ccc1Nc1ccnc2cc(-c3ccc(CN4CCSCC4)o3)ccc12 [GW560106] | 0 | 13 | 71 | 0 | 91.1 | 31 | 19 | 10 | 0 | 52 |
| CN(C)CCNS(=O)(=O)c1ccc(-c2ccnc3[nH]ccc23)cc1 [GSK977620] | 47 | 64 | 37 | 0 | 24 | 14 | 0 | 0 | 0 | 0 |
| Cc1ccc(-c2ccc3occ(-c4ccc(S(C)=O)cc4)c3c2)nn1 (centres unmarked) | 33 | 0 | 0 | 0 | 0 | 4 | 6 | 11 | 0 | 21 |
| COc1cc(Nc2nccc(N3CCC(NC(=O)Nc4ccc5c(c4)OCO5)C3)n2)cc(OC)c1OC (centres unmarked) [GSK1379766] | 0 | 0 | 0 | 0 | 14 | 0 | 0 | 7 | 0 | 4 |
| CN(c1ccc2c(c1)nc(NCc1ccccc1)n2C)c1ccnc(Nc2ccc(CS(C)(=O)=O)cc2)n1.Cl [GW811603] | 0 | 0 | 0 | 0 | 0 | 13 | 27 | 0 | 10 | 0 |
| COc1cccc2c(-c3ccncc3)c(-c3ccc(F)cc3)nn12 [GW468513] | 0 | 0 | 71 | 0 | 5 | 17 | 0 | 18 | 0 | 41 |
| CCn1c(-c2nonc2N)nc2c(-c3ccccc3)ncc(OCCCN)c21.O=C(O)C(F)(F)F.O=C(O)C(F)(F)F [GSK260205] | 0 | 14 | 56 | 90.8 | 24 | 0 | 12 | 0 | 0 | 0 |
| CN(C)c1ncnc2nc[nH]c12 [SKF-31736] | 39 | 23 | 0 | 0 | 0 | 0 | 8 | 0 | 0 | 0 |
| CCOc1nccc(-c2c(-c3ccc(F)cc3)ncn2C2CCNCC2)n1 [SB-249175] | 50 | 6 | 9 | 45 | 10 | 0 | 13 | 4 | 0 | 7 |
| CSc1ccc(NC2=C(c3ccc(Cl)cc3)C(=O)NC2=O)cc1 [SB-317658] | 17 | 22 | 6 | 0 | 32 | 0 | 0 | 28 | 31 | 26 |
| O=C1NC(=O)C(c2ccccc2Cl)=C1Nc1cccc(Cl)c1 [SB-342409] | 0 | 23 | 0 | 27 | 8 | 7 | 0 | 25 | 0 | 17 |
| COc1cccc(CC(=O)N2CCc3cc(-c4cn(C)c5ncnc(N)c45)ccc32)c1 [GSK2608899] | 22 | 22 | 23 | 87 | 0 | 0 | 19 | 4 | 5 | 10 |
| Cc1ccc(Nc2ccnc(Nc3ccc(C)c(F)c3)n2)cc1O.Cl [GW582868] | 0 | 0 | 38 | 3 | 48 | 19 | 0 | 2 | 0 | 6 |
